This is an account of results in PubChem BioAssay AID1347406.

SMILES strings stand for the structures. The source made the active and inactive calls.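 How the source made its calls: active means IC50, the dose giving half inhibition, at or below 10 µM; inconclusive means IC50 above 10 µM up to 20 µM; inactive means IC50 over 20 µM.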

For this assay, the target named is Ubiquitin-like modifier-activating enzyme 1 (Homo sapiens) (UniProt P22314). Nature of the assay: inhibition of ubiquitin E1 thioester formation – biochemical, gel-based, fluorescent Ub (AID 1347406). The following applies: fluorescent Ub gel imaging.
Chain of Ubiquitin-like modifier-activating enzyme 1 (Homo sapiens) (P22314 whole entry, looked up): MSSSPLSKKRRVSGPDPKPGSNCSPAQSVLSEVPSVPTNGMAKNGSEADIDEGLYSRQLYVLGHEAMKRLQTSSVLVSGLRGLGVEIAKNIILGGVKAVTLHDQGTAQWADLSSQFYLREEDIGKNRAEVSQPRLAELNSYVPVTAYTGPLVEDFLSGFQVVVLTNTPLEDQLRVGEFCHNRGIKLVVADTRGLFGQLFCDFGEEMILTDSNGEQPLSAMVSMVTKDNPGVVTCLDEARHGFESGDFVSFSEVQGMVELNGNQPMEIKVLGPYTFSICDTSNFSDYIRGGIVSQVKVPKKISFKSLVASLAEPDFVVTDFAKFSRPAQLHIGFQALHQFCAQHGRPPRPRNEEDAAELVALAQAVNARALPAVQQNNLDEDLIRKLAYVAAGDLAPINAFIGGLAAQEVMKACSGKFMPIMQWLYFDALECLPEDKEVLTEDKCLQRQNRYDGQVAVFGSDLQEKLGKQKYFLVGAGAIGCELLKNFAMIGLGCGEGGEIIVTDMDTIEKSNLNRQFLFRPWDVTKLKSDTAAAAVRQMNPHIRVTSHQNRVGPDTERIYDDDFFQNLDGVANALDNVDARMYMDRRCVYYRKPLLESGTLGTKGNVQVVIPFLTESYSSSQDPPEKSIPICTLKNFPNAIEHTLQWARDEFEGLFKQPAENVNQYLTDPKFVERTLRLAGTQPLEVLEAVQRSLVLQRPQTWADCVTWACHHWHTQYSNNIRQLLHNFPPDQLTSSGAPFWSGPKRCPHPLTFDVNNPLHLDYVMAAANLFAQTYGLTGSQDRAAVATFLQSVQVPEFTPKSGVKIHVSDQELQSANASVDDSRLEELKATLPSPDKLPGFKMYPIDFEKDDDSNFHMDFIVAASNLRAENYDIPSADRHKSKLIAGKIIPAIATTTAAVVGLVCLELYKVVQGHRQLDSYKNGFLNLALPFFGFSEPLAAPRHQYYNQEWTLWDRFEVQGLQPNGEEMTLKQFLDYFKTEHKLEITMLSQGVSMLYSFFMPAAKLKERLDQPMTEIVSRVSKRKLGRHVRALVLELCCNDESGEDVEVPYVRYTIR
Regarding `CN(CCC(=O)C=Cc1ccc(Cl)c(Cl)c1)CCc1ccc2c(c1)OCO2`, the outcome was “inactive; >50 µM”.
In the case of `CCOC(=O)c1c(NC(=O)CCC(=O)O)sc(C)c1-c1ccc(CC(C)C)cc1`, the outcome is “inactive; >50 µM”.
For `CCCCCCCCCOc1ccc(C#CC(=O)O)cc1`, the call was inactive.
Take `CNc1ccccc(C(=O)C=Cc2ccc3c(c2)OCO3)c1=O`: the outcome was “inactive; >50 µM”.
Take `NCCCSc1nc2c(c(=O)n1Cc1ccccc1)C1(CCCCC1)Cc1ccccc1-2`: the outcome was “inactive; >50 µM”.
`CCNc1ccc(Br)cc(C(=O)/C=C/c2c(Cl)cccc2Cl)c1=O`: the outcome was “inactive; >50 µM”.
Under `CCOc1ccc2nc3cc(NC(=O)c4ccco4)ccc3c(N)c2c1` stands “inactive; >50 µM”.
